Screening results from PubChem.
Most compounds without a hit are left out; they make up all but 4.4% or so of the library.
TRHR agonist – TRH receptor (human) agonism; TRHR cells, calcium flux fluo-8, FDSS agonist mode; P34981; activation, % at 2 µM; hit rate 0.18% among 360,000; also: 0% is about no effect
Target sequence (P34981 whole entry, looked up): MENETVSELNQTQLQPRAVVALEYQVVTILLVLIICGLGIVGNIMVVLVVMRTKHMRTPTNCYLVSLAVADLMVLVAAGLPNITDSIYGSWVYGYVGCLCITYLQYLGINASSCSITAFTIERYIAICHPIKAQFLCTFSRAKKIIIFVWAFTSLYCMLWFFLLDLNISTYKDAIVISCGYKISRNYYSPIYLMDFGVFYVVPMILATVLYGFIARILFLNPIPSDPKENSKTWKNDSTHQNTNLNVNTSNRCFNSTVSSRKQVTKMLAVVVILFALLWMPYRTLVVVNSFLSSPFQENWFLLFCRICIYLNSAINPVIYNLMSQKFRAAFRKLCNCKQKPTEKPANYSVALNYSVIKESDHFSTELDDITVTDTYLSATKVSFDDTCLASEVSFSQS
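Fluo-8-loaded TRHR cells; 10 s baseline, compound added, kinetic Ca2+ fluorescence read 1/s, agonist mode.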
D1 PAM – enhances dopamine response at the human D1 receptor. hit rate 0.036% among 360,000. P21728. AID 504651. HEK293 TREx D1 cells, calcium flux, dopamine EC20 potentiation. potentiation, % at 10 µM; in the data active = potentiation above about 30%; also: 0% is about no effect
D1 antagonist – blocks dopamine activation of the human D1 receptor; hit rate 3.2% among 360,000; AID 504652; HEK293 TREx D1 cells, calcium flux, dopamine EC80; hits give low values; activity change, negative = inhibition, % at 10 µM; P21728; in the data active = activity change below about -30%; also: % is scaled to controls: 0 for no effect and ±100 for the full control effect
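Tetracycline-induced HEK293 T-REx cells with force-coupled D1 receptor were loaded with a no-wash calcium dye. Compound was added after a 10 s baseline and read kinetically for 180 s; EC80 dopamine was then added and calcium flux followed another 180 s.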
USP1-UAF1 inh – USP1/UAF1 (human) deubiquitinase inhibition | hit rate 0.23% among 390,000 | Potency, µM (doses to about 57.1 µM), for the others: at the top dose activity change, negative = inhibition, usual class: inhibitors | recombinant USP1/UAF1, Ub-Rhodamine cleavage fluorescence | O94782; active = well fitted inhibition curve with a large enough effect; inconclusive = small, poorly fitted or top-dose-only effect; inactive = no such curve, though single readings can be large or run the other way; also: potency is read from the fitted curve at half-maximal effect; % is scaled to controls: 0 for no effect and ±100 for the full control effect; nearly all actives have a fitted effect of over 60% in size
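USP1/UAF1 complex at 1 nM was preincubated with compound for 15 min at room temperature, then Ub-Rho substrate (150nM final) was added. Fluorescence (480/540 nm) was read kinetically, 6 reads every 60 seconds.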
TRHR enhancer – TRH receptor (human) allosteric enhancement. P34981. enhancement, % at 2 µM. hit rate 0.66% among 360,000. TRHR cells, fluo-8 calcium fluorescence, EC20 TRH enhancement; in the data active = enhancement above about 30%; also: 0% is about no effect
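Enhancer read-out: after compound pinning and an initial kinetic agonist-mode read, an EC20 of TRH (10 nM final) was injected and fluo-8 calcium signal (Ex 480/Em 530) followed at 1 s/cycle for 100 cycles in TRHR-expressing cells.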
D1 ag – human D1 receptor agonism | P21728 | HEK293 T-REx D1 cells, calcium flux, agonist mode | activation, % at 2 µM | hit rate 1% among 360,000 | AID 504660; also: 0% is about no effect
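Inducible HEK293 T-REx D1 cells, force-coupled to calcium signalling, were plated at 4000 cells/well with tetracycline and held overnight at 30 C. After no-wash calcium dye loading, compound-evoked calcium rise over 180 s flagged agonists.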
* hit, by the source's call; ? = inconclusive; nt = no result given. Rule as the data show it, unless noted: active = activation above about 30%; inactive = the rest.

SMILES | TRHR agonist | D1 PAM | D1 antagonist | USP1-UAF1 inh | TRHR enhancer | D1 ag
COc1cc(NC(=O)Cn2nc(C(F)(F)F)c3c2CCCC3)c(OC)cc1Cl | -0.9 | -0.2 | 4.1 | -11.9% | -6.6 | -1.0
CCOc1ccc(NC(=O)CSC2=Nc3ccccc3C3=NC(CC(=O)NCc4ccc5c(c4)OCO5)C(=O)N23)cc1 (configuration not stated) | 0.0 | -4.1 | -30.1* | -29.0% | -3.2 | 1.1
COc1ccccc1CNC(=O)c1c(O)nc2c(C)cccn2c1=O | -0.4 | -2.1 | 5.8 | -8.8% | 2.6 | 0.8
CN(C(=O)CCN1C(=O)/C(=C/c2ccc(F)cc2)SC1=S)C1CCS(=O)(=O)C1 (configuration not stated) | nt | nt | nt | -4.6% | nt | nt
COC(=O)c1sc(NC(=S)NC(=O)c2ccccc2C)nc1C | 16.2 | -3.2 | 3.9 | -23.2% | -7.2 | 91.6*
N=c1oc2c3c4c(cc2cc1C(=O)Nc1ccccc1)CCCN4CCC3 | 93.5* | -8.2 | -87.9* | 10µM* | -16.4 | 384.6*
CCOC(=O)c1cc(-c2ccc(C)cc2)n(CCC(=O)NCCN(C)C)c1C | -0.6 | -7.0 | -8.2 | -16.3% | -3.5 | 63.1*
CCOC(=O)c1c(NC(=O)C(C)Sc2cn(CCNC(=O)c3ccc(OC)cc3)c3ccccc23)sc2c1CCC2 (configuration not stated) | 1.6 | -0.3 | 3.8 | -9.4% | 0.9 | -0.8
Cc1n[nH]c(C)c1CCCCOc1ccc([N+](=O)[O-])cc1 | 0.1 | -7.0 | -39.1* | -14.9% | 3.1 | 13.0
N#C/C(=C\c1ccc(-c2ccc(F)cc2F)o1)c1nc2ccccc2[nH]1 | 78.0* | 7.7 | 8.3 | 331.3% | -1.4 | 151.3*
CC(Oc1ccc(F)cc1)c1ccnc2nc(/N=C/N(C)C)nn12 (configuration not stated) | 0.2 | -1.4 | 0.6 | -24.0% | -2.6 | 2.9
COc1cc(Cl)c(C)cc1NC(=O)CCc1c(C)nc2c3cccnc3nn2c1C | -0.2 | 1.4 | 11.4 | 6.2% | -2.8 | 0.5
COc1ccccc1CCC(=O)Nc1ccc(OC)c(S(=O)(=O)N2CCCCC2)c1 | 0.3 | nt | -3.6 | -5.2% | -0.3 | 6.2
CC1Cc2cc(-c3csc(NC(=O)Cc4cccs4)n3)ccc2N1S(C)(=O)=O (configuration not stated) | -1.0 | -5.0 | -42.3* | -10.3% | -8.4 | 8.4
Cc1cc(N2CCN(C(c3ccccc3)c3ccccc3)CC2)n2ncnc2n1 | 0.6 | -1.6 | 8.5 | -4.9% | -2.1 | 5.4
O=C(CSc1nnnn1-c1cccc2c1CCCC2)N1CCCC1 | -0.5 | -4.8 | 2.7 | -7.2% | 6.8 | 38.0*
CCCn1c(N)c(N(CCOC)C(=O)c2ccccc2)c(=O)[nH]c1=O | 3.0 | 0.5 | -35.8* | -23.5% | 0.1 | 4.5
Cc1ccc(NC(=O)Cn2cnc3c2c(=O)n(C)c(=O)n3C)cc1C | 0.0 | -5.8 | 3.8 | -25.5% | 24.5 | -0.1
COc1ccccc1NC(=O)c1cccc(S(=O)(=O)N2CCCCCC2)c1 | -0.2 | -2.0 | -2.6 | -20.2% | -2.1 | 0.2
CCc1cccc(NC(=O)Cn2c(=O)c(C(F)(F)F)nc3ccccc32)c1 | 0.6 | 6.7 | 35.6 | -19.5% | -2.3 | 2.8
CC1CCN(C(=O)C2CCCN(c3ncnc4c3nc3n4CCCCC3)C2)CC1 (configuration not stated) | 0.2 | 0.0 | -37.3* | -3.8% | -4.0 | 0.3
COc1ccc(C(=O)c2sc3nc(-c4ccccc4)ccc3c2N)cc1 | 10.3 | -2.0 | -3.7 | ? | -20.0 | 157.9*
COC(=O)c1ccc(CSc2nc3ccc(S(=O)(=O)N4CCOCC4)cc3[nH]2)cc1 | 0.9 | -1.8 | -29.1 | -18.9% | 3.1 | 4.3
COc1ccc(NS(=O)(=O)c2ccc3[nH]c(=O)[nH]c3c2)cc1OC | 1.3 | -6.3 | -12.3 | -2.1% | 31.6* | 2.0
COC(=O)c1ccc2c(c1)C(=O)/C(=C/c1ccc(O)cc1)O2 | 30.7* | -4.1 | 1.9 | -16.2% | -6.4 | 87.9*
SMILES | TRHR agonist | D1 PAM | D1 antagonist | USP1-UAF1 inh | TRHR enhancer | D1 ag
CCC(C(=O)NCc1cc(OC)ccc1OC)n1nc(C)c2sc3ccccc3c2c1=O (configuration not stated) | -1.6 | 1.1 | 11.1 | -2.2% | -5.6 | 3.0
CC(=O)c1cccc(Nc2cc(C)nc3c(C)cccc23)c1 | -3.6 | -4.6 | -65.8* | -4.8% | 8.1 | 0.0
Cc1cccc(N2CCN(C(=O)Cn3ncc4c5ccccc5n(C)c4c3=O)CC2)c1C | 0.3 | -2.0 | 0.6 | 2.8% | 2.0 | -1.1
CCN(C(=O)Cn1c(=O)n(Cc2ccccc2)c(=O)c2c1c1cc(OC)ccc1n2C)c1ccccc1 | 0.1 | -3.1 | -2.7 | -8.4% | -1.4 | 0.8
O=C(Cn1ccn(-c2ccc(F)c(F)c2)c(=O)c1=O)Nc1ccccc1F | 0.7 | -4.2 | 4.8 | ? | -2.1 | 2.2
C=CCn1c(-c2cccs2)nc2ccccc21 | -1.5 | -11.2 | -52.0* | -9.7% | 7.5 | 0.4
CC(C)(C)NC(=O)C(c1ccncc1)N(C(=O)Cn1nnc(-c2ccc(F)cc2)n1)c1ccccc1F (configuration not stated) | -0.5 | -3.5 | -2.2 | -0.2% | 8.0 | -0.7
CN1/C(=C\C=C2/C(=O)Oc3ccccc3C2=O)C(C)(C)c2ccccc21 | 217.0* | 20.4 | 89.1 | ? | -30.5 | 544.8*
Nc1cccnc1Oc1ccccc1F | 0.7 | 1.3 | 27.9 | -4.8% | 2.4 | 2.2
O=C(Nc1nc(-c2cc3ccccc3oc2=O)cs1)c1ccco1 | 0.5 | -8.0 | -63.7* | -18.2% | 0.5 | -0.5
Cc1cn(C)c(CC(=O)NCc2ccccc2Cl)c1C(=O)O | 0.1 | -3.0 | 16.9 | -21.8% | -3.6 | -1.2
CCN(CC)S(=O)(=O)c1cccc(NC(=O)COC(=O)c2n[nH]c(=O)c3ccccc23)c1 | -0.4 | -5.1 | -31.6* | -24.1% | -1.4 | 4.5
N#C/C(=C\c1ccncc1)c1nc2ccccc2c(=O)[nH]1 | 5.8 | -3.9 | -39.0* | -9.5% | -3.6 | 7.3
N#C/C(=C/c1ccc(Sc2nc3ccccc3[nH]2)o1)c1cccc(F)c1 | -0.6 | -1.2 | -5.3 | 0.4% | -6.7 | 8.4
CCC(=O)c1cc(F)ccc1OCC(=O)N1CCN(c2ccc(F)cc2)CC1 | -0.3 | -7.8 | -33.8* | -9.9% | -5.5 | 6.5
COc1ccc(C)cc1NC(=O)NCc1ccc2c(c1)CCN2C(=O)c1ccccc1 | -0.5 | -3.9 | -2.1 | -1.1% | -10.4 | -0.4
O=C(COc1cc(Cl)c(Cl)cc1Cl)Nc1ccncc1 | -0.9 | 4.8 | -30.0* | -13.3% | 1.9 | -1.4
Cc1c(Cl)cccc1NC(=O)Cn1nc(C(F)(F)F)c2c1CCC2 | -0.1 | -3.9 | -0.9 | -20.1% | 0.9 | 2.4
CCOC(=O)C1CCCN(C(=O)COc2ccccc2O)C1 (configuration not stated) | 0.4 | 1.8 | 7.4 | -4.9% | -4.5 | 3.3
COCCNc1nc2c(c(=O)n(C)c(=O)n2C)n1Cc1cccc(C)c1 | -0.4 | -8.6 | -49.8* | -17.7% | -0.7 | 0.3
